PubChem BioAssay AID686979 (National Center for Advancing Translational Sciences (NCATS), 2013)
Screen size: about 420,000 compounds; about 50,000 (12%) were called active. Where a call stands in place of a potency, no number is given. About 26% were inconclusive and are not listed. This is one part of a sample in which actives are shown more often than they occur. Calls follow the shape of the dose curve; as a rule, active = well fitted inhibition curve with a large enough effect; inconclusive = small, poorly fitted or top-dose-only effect; inactive = flat fitted curve, though single readings scatter.

Test: qHTS for Inhibitors of human tyrosyl-DNA phosphodiesterase 1 (TDP1): qHTS in cells in presence of CPT; also: nearly all actives have a fitted effect of over 55% in size
Conditions: chicken DT40 Tdp1-/-;hTDP1 cells + 20 nM CPT, ATP luminescence, 48 h; series mostly up to 46.2 µM
How it was run: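 Chicken DT40 Tdp1-/- cells stably complemented with human TDP1 were seeded at 400 cells/well in medium containing 20 nM camptothecin, exposed to pin-transferred compounds, and grown at 37 °C for at least 48 hr. Viability was read as ATP luminescence.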
Potency is read from the fitted curve at half-maximal effect.

SMILES	Potency
O=C(O)c1ccc(/C=N/NC(=S)NCc2ccccc2)cc1	inactive
O[C@@H]1C[C@H](c2ccccc2)N(Cc2cccs2)C[C@H]1n1cc(C2CC2)nn1	inactive
CCOc1ccccc1NC(=O)Cn1c(=O)n(Cc2ccco2)c(=O)c2sc3ccccc3c21	inactive
CC1(C)C2CCC13CS(=O)(=O)NC3C2 (stereo unspecified)	inactive
COc1ccc(S(=O)(=O)NCC(c2ccco2)N2CCOCC2)cc1 (stereo unspecified)	inactive
CCOC(=O)CSc1ncc(-c2cccc(Cl)c2)cn1	inactive
O=c1c2cccnc2n(Cc2cccc(F)c2)c(=O)n1Cc1ccccc1Cl	14.6 µM (active)
NS(=O)(=O)c1ccc(N2C(=O)C3C4CC(C(Br)C4Br)C3C2=O)cc1 (stereo unspecified)	inactive
CCOC(=O)c1c(NC(=O)c2cc(CC)on2)sc(C(C)=O)c1C	inactive
CC(=O)c1cccc(NC(=O)c2ccncc2)c1	inactive
Cc1ccc(S(=O)(=O)N(C)C)cc1NC(=O)CN1c2cccc3cccc(c23)S1(=O)=O	inactive
CCOCc1nnc(NC(=O)CCS(=O)(=O)Cc2ccccc2)s1	9.2 µM (active)
COc1cc2[nH]c(O)c(C=O)c2cc1OC	inactive
CCn1c(SCc2ccccc2)nc2cc(OC)c(OC)cc2c1=O	inactive
COc1cccc(NC(=O)CN2CCN(c3nc(-c4cccc(OC)c4)cs3)CC2)c1	inactive
CSc1n[nH]c(=S)n1N	inactive

SMILES	Potency
CSc1ccccc1NC(=O)COC(=O)CCCOc1ccc(C)cc1	inactive
NN=C(NN=Cc1ccccc1)c1ccccc1	8.2 µM (active)
O=C(COC(=O)c1ccc(F)cc1)NCCCc1ccccc1	inactive
Cc1cccc(CSc2ccc(-c3cccs3)nn2)c1	inactive
Cn1nc(-c2ccccc2)c2cc([N+](=O)[O-])ccc21	inactive
C/C(=N\NC(=O)c1ccc(CSc2nc(C)cc(C)n2)cc1)C1CCCCC1	inactive
Cc1ccc(SCC(=O)Nc2ccc3c(c2)OCCO3)cc1	inactive
O=C(Nc1ccc(S(=O)(=O)Nc2ncccn2)cc1)C12CC3CC(CC(C3)C1)C2	inactive
CC(C)Sc1nnc([C@H](Cc2ccccc2)NC(=O)OC(C)(C)C)o1	inactive
COc1ccc(CCNC(=O)c2ccco2)cc1	inactive
CCOc1ccc(N/C=C/C(=O)c2cc(OC)c(OC)c(OC)c2)cc1	14.6 µM (active)
S=C(NN=Cc1ccccn1)Nc1ccccn1	1.46 µM (active)
Cn1c(=NC(=O)c2ccc3c(c2)OCCO3)sc2cc(S(C)(=O)=O)ccc21	inactive
CC(C)(C)NC(=O)CSc1nc(-c2ccc(F)cc2)cc(C(F)(F)F)n1	20.6 µM (active)
CCOC(=O)Nc1ccc(NC(=O)OCC)cc1	inactive
